Screening data (PubChem)
In the library only some 10% were active in any assay of this set; here they are far more common.
GPT2 inh = GPT2 alanine aminotransferase inhibition; Q8TD30; Recombinant GPT2, coupled pyruvate oxidase/HRP Amplex Red fluorescence; Potency, µM (doses to about 57.7 µM), usual class: inhibitors; actives 0.25% (n = 100,000); AID 1671188; note: nearly all actives have a fitted effect of over 60% in size
Target sequence (Q8TD30 whole entry, looked up): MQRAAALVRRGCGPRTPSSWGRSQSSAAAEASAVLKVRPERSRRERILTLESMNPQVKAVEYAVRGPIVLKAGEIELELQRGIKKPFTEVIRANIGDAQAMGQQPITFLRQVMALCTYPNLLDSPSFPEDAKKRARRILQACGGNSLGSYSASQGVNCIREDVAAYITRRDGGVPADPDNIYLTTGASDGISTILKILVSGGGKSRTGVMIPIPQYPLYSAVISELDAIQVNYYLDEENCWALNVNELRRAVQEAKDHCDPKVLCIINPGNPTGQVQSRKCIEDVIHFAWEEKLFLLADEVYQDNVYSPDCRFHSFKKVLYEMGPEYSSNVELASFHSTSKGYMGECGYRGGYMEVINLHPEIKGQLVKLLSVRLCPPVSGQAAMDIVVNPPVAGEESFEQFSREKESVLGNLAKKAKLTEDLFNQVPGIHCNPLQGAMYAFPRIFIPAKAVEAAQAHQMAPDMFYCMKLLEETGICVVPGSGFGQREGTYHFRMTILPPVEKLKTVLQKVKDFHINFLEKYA
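GPT2 10ng/uL, a-KG 250uM, L-Ala 2mM, HEPES pH7.5 + 0.0001% Tween; 30 min RT. Then Amplex mix (PO/HRP/ThPP), 30 min RT dark, fluorescence. AOA 50uM used as positive control.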
hNpr1 antagonist = blocks ANP-stimulated signaling of human Npr1 receptor; P16066; HEK293 hNpr1 GloSensor cGMP, ANP-stimulated luminescence; Potency, µM (doses to about 46.3 µM), usual class: inhibitors; actives 1.6% (n = 76,000); calls by dose curve; note: nearly all actives have a fitted effect of over 60% in size
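HEK293 cells stably expressing human Npr1 and cGMP GloSensor pGS-40F, loaded 2 h with 2% GloSensor reagent, given compound 30 min at room temperature. Luminescence read before and 20 min after 0.1 nM hNppA.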
HEK cytotox = cytotoxic compounds in HEK 293 cells; HEK 293 viability, ATP luminescence (CellTiter-Glo), 48-72 h; Potency, µM (highest dose often 115 µM), actives largely listed as inhibitors; actives 6.6% (n = 94,000); AID 1345083; note: nearly all actives have a fitted effect of over 60% in size
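ATP-coupled CellTiter-Glo luminescence served as viability read-out, recorded 10 min after reagent addition at room temperature. HEK 293 cells, 250 cells/well, had been incubated with pintool-transferred compound for 48 or 72 hr at 37 degree Celsius.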
Luciferase inh = Photinus pyralis luciferase inhibition; AID 1347043; purified P. pyralis luciferase, luminescence, biochemical; P08659; actives 2.5% (n = 76,000); Potency, µM (top dose mostly 115 µM), most hits filed as inhibitors; note: nearly all actives have a fitted effect of over 65% in size
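Inhibitors were tested against purified firefly luciferase in a biochemical, low-substrate format (both substrates at 10uM) and luminescence measured with a CCD imager.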
NIH3T3 tox = cytotoxic compounds in NIH 3T3 cells | actives 4.3% (n = 94,000) | Potency, µM (top dose mostly 96.7 µM), usual class: inhibitors | NIH 3T3 viability, CellTiter-Glo ATP luminescence, 48-72 h; note: nearly all actives have a fitted effect of over 55% in size
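Luminescent ATP readout (CellTiter-Glo, 10 min RT) after 48 or 72 hr compound exposure of NIH 3T3 cells seeded at 400 cells/well in 1536-well format; quantitative HTS.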
Numbers stand for hits; 0 = inactive; ? = inconclusive; - = no result given; ! = not confirmed by another sample. Unless noted, calls come from the whole dose curve; as a rule, active = well fitted curve in the direction sought with a large enough effect; inconclusive = small, poorly fitted or top-dose-only effect, or another doubt; inactive = no such curve, though single readings can be large; an effect the other way counts as inactive or inconclusive.

SMILES | GPT2 inh | hNpr1 antagonist | HEK cytotox | Luciferase inh | NIH3T3 tox
CC(C)Cc1cnc(-c2ccccc2)[nH]1 | 0 | - | 100µM | - | ?
O=c1[nH]sc2cc(Cl)ccc12 | 14.1µM | - | - | - | -
O=C(NC1CCCCCC1)c1ccc2oc(-c3cccnc3)nc2c1 | 0 | - | 0 | - | 0
O=C(NCC(F)(F)F)C1CCCCN1Cc1ccc(-c2ccsc2)cc1 (stereo not given) | 0 | - | ? | - | 0
COc1ccc2c3c1C(c1ccccc1)N(Cc1ccccc1)CC3=CC(C)(C)CO2 (stereo not given) | - | - | ? | - | 0
Cc1cccc(OCC(=O)N2CCCN(c3cc(-c4ccc(Cl)cc4)[nH]n3)CC2)c1 | 0 | ? | ? | 0 | 25.1µM
COc1ccc(-c2cc(N3CCC(NC(=O)c4cc(Cl)ccc4F)CC3)n[nH]2)cc1 | 0 | 0 | ? | 0 | 0
COc1ccc(/C=C/c2ccc3c(c2)C(=O)N2CC[C@H](NC(=O)c4cnccn4)[C@H]2C(=O)N3)cc1 | 0 | 0 | 0 | 7.9µM | 0
Cc1ccsc1CCNc1cc(C2CC(N)C2)ncn1 (stereo not given) | 0 | 0 | ? | 0 | 0
O=C1CCC2(C(=O)N3CCN(c4ccccn4)CC3)CCC=C2N1C1CCCC1 (stereo not given) | 0 | - | ? | - | 0
NCc1cccc(-c2cc(F)cc(F)c2)c1 | 0 | - | ? | - | 89.1µM
CC(=O)N1Cc2ccccc2CC2(CCCN(C)C2)C1 (stereo not given) | 0 | - | 0 | - | 0
CN1c2cc(C(=O)NCc3cc(F)cc(F)c3)ccc2C(=O)N2CCCCC21 (stereo not given) | 0 | 0 | 0 | 0 | 0
CCc1cccc(NC(=O)N2CCCC(c3noc(COc4ccccc4)n3)C2)c1 (stereo not given) | 0 | ? | ? | 0 | 32µM
COc1cccc(-c2nccc3c(=O)cc(N(C)C)oc23)c1 | 0 | 0 | 0 | 0 | 70.8µM
COc1cccc(C(=O)NC2CCN(CCn3nc4n(c3=O)CCCC4)C2)c1 (stereo not given) | - | - | 0 | - | 0
Cn1nccc1CN1CCC2(C1)C(=O)N(CCc1ccccc1)c1ccccc12 (stereo not given) | 0 | 0 | 35.5µM! | 0 | ?
Cc1cc(C)n(Cc2ccc(C(=O)N3CC[C@@H](n4c(=O)n(C)c5cccnc54)C3)o2)n1 | 0 | - | 0 | - | ?
CCn1cnnc1CC1CCCN(S(=O)(=O)c2ccc(OC)cc2)C1 (stereo not given) | 0 | - | 0 | - | 0
COC(=O)NC1CCN(c2nccc(Nc3ccccc3OC)n2)CC1 | 0 | - | 50µM | - | ?
COc1ccc(C(=O)N2CCC3(CC2)CC(=O)c2ccccc2O3)cc1 | 0 | 0 | ? | 0 | 0
Cc1ccc(Nc2ccnc(N3CCC(NC(=O)c4cccc(Cl)c4)CC3)n2)cc1 | 0 | - | ? | - | 39.8µM
CN1CCN(CCNC(=O)c2ccc(-c3ccc(N4CCCCCC4)nc3)cc2)CC1 | 0 | 0 | 25.1µM | 0 | 14.1µM
CCC1Oc2ccc(NC(=O)COc3ccccc3)cc2CN(Cc2cccc(OC)c2)C1=O (stereo not given) | 0 | 0 | 45µM | 0 | ?
O=C(NCc1ccccc1Cl)c1ccc2oc(-c3ccccn3)nc2c1 | 0 | - | ? | - | 0
SMILES | GPT2 inh | hNpr1 antagonist | HEK cytotox | Luciferase inh | NIH3T3 tox
Cc1ccc(C(=O)Nc2cc(-c3cccnc3)nn2-c2ccccc2)cc1 | 0 | - | 0 | - | ?
O=C(NCc1ccccc1)c1ccc2nnc(C3CCCC3)n2c1 | 0 | - | 0 | - | 79µM
CN(c1ccccc1)c1cc(=O)c2ccnc(N3CCOCC3)c2o1 | 0 | 0 | ? | 0 | 28µM
CC(C)COC(=O)N1C[C@@H](CO)[C@@H]2Oc3c(F)cccc3[C@@H]21 | - | - | ? | - | 32µM
CCOC(=O)c1cccc(NC(=O)c2ccc3c(c2)N(CC)C2CCCCN2C3=O)c1 (stereo not given) | 0 | 0 | 40µM | 0 | 40µM
Cc1ccc([S+](=O)([O-])N2CCN(C(=O)c3cccc(-c4ccccn4)c3)CC2)cc1 | 0 | - | ? | - | ?
CNC(=O)c1cc(C)nc2onc(C3CCN(C(=O)c4ccc(OC)cc4)C3)c12 (stereo not given) | - | - | 0 | - | 0
COc1cc(CN2CCC(C)(NC(C)=O)CC2)cc(-c2ccc3[nH]ncc3c2)c1 | 0 | 0 | ? | 0 | ?
O=[S+]([O-])(NC1CCCN(c2ccc3nnc(-c4ccccc4)n3n2)C1)c1ccccc1 (stereo not given) | - | - | 22.4µM | - | ?
CN(c1ccccc1)c1ccc2nnc(-c3cc(C(=O)NCc4ccncc4)ccn3)n2n1 | 0 | 0 | 71µM | 0 | ?
Cc1ccc(-c2ncc(C(=O)Nc3cccc(Br)c3)c(-c3ccncc3)n2)cc1 | ? | 0 | 25.1µM | 0 | ?
O=c1c2nc(-c3cccc(O)c3)ccc2ncn1C1CC1 | 0 | 0 | 0 | ? | 63µM
COc1ccc(-c2cccc(COc3ccc4c(cnn4CC[S+](C)(=O)[O-])c3)c2)cc1 | 0 | 0 | ? | ? | ?
CCN1CCN(CC(=O)NCc2ccc3[nH]c(-c4ccc(F)cc4)c(C)c3c2)CC1 | 0 | 0 | 17.8µM | ? | 22.4µM
COc1ccc(C(=O)NCc2nnc3ccc(-c4ccc(F)cc4)nn23)c(OC)c1 | 0 | 0 | 0 | 0 | 0
CC(C)Cn1c(=O)c(C(=O)N2CCN(C(=O)c3ccc(F)cc3)CC2)nc2cccnc21 | 0 | - | 0 | - | 0
COc1ccc(-c2cnc3n[nH]c(-c4ccc(OC)c(F)c4)c3n2)cn1 | 0 | 0 | ? | 0 | ?
O=C(Cc1cccc(Cl)c1)NC1CCN(c2cc(-c3ccccc3)[nH]n2)CC1 | 0 | 0 | ? | 0 | 31.6µM
O=C(c1ccc(Cl)cc1)N1CCC(n2cc(-c3ccc(OC(F)F)cc3)[nH]c2=O)CC1 | 0 | - | ? | - | ?
Cc1cnc(CC2CCN(S(=O)(=O)c3ccccc3)C2)n1C(C)C (stereo not given) | 0 | 0 | ? | 0 | 0
COc1cccc(CC(=O)N2CCC(c3n[nH]c(=O)n3-c3ccc(C)cc3)CC2)c1 | 0 | 0 | 0 | 0 | 10µM
Cc1noc(C)c1-c1cc(-c2cccc(F)c2)cn2cncc12 | 0 | 0 | ? | 0 | 44.7µM
O=[S+]1([O-])NCC2(CCN(Cc3cccc4ccccc34)CC2)Nc2ccccc21 | 0 | 0 | ? | 0 | ?
Cc1nc(C)c(C(=O)N2Cc3ccccc3OC3(CCN(C(C)C)CC3)C2)s1 | 0 | - | 0 | - | 0
COc1ccc(-c2cnc3[nH]cc(CC(=O)N4CCOCC4)c3c2)cn1 | ? | 0 | ? | ? | 25µM
CN(c1ccccc1)c1ccc2c(n1)CN(Cc1ccccc1)C(=O)CO2 | 0 | ? | 89µM | 50µM | 79µM
c1ccc(-c2ccnc(NCC3OCCc4ccccc43)n2)nc1 (stereo not given) | 0 | 0 | 40µM | 45µM | ?
Cc1ccc(-c2noc([C@@H]3Cc4nc[nH]c4CN3C(=O)NC(C)C)n2)cc1 | 0 | 0 | 0 | 0 | ?
Cc1ccc(CNC(=O)N2CC(Oc3cccc(-c4nc(C)no4)c3)C2)cc1 | 0 | 0 | 44.7µM | 0 | ?
